KDM4E inh: JMJD2E (human) inhibition. B2RXH2. JMJD2E catalytic domain, FDH-coupled NADH fluorescence (FDH is formaldehyde dehydrogenase). Potency, µM (highest dose often 57.1 µM), inactives show at the highest dose activity change, negative = inhibition, hits mostly inhibitors. hit rate 1.6% among 230,000; active = well fitted inhibition curve with a large enough effect, not every such curve was filed as active; inconclusive = small, poorly fitted or top-dose-only effect, or another doubt; inactive = no such curve, though single readings can be large or run the other way;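 note: potency is the fitted concentration of half-maximal effect; 0% = wells with enzyme and -100% = buffer wells without enzyme; nearly all actives have a fitted effect of over 50% in size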
Target sequence (B2RXH2 1-337 limits assumed): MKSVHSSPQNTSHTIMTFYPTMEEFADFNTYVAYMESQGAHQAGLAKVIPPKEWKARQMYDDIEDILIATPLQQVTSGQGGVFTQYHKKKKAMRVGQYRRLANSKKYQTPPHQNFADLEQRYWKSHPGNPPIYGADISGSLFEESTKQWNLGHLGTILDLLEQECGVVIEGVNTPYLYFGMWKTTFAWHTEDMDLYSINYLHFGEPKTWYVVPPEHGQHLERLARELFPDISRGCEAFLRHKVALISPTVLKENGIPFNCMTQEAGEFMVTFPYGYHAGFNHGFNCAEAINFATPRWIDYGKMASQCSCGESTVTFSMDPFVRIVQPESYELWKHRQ
Tau fluor cs: counter-screen for tau fibril formation inhibitors | hit rate 0.93% among 280,000 | Potency, µM (titrated, usually from 57.7 µM), inactives show at the highest dose activity change, negative = decrease | tau K18 P301L Alexa594 fluorescence, heparin fibrillization; note: potency is the fitted concentration of half-maximal effect; nearly all actives have a fitted effect of over 55% in size
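Human K18 P301L tau (15 uM unlabeled plus 0.24 uM Alexa 594-labeled, final) in 100 mM sodium acetate pH 7 was mixed with compound and 20 uM heparin and incubated 6 hr at 37 C.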
Tau fibril ThT: inhibitors of human tau fibril formation, thioflavin T binding; hit rate 2.1% among 270,000; recombinant tau K18 P301L, heparin-induced fibrillization, ThT fluorescence; AID 1460; Potency, µM (titrated, usually from 57.4 µM), for inactives: top-dose activity, negative = inhibition, actives largely listed as inhibitors; note: potency is the fitted concentration of half-maximal effect; nearly all actives have a fitted effect of over 55% in size
Target sequence (P10636 561-689 P618L limits assumed): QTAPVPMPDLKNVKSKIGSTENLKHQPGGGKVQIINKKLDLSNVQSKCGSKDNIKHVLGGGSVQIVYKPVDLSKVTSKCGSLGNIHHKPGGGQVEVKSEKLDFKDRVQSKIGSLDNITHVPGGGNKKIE
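Fibril formation assay: tau K18 P301L at 15 uM with trace Alexa 594 label, heparin inducer 20 uM, pH 7 sodium acetate buffer, 37 C for 6 hr; endpoint ThT signal.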
FBPA coupling cs: counter-screen for Giardia aldolase inhibitors: coupling enzyme system; coupling enzyme system counterscreen, AmpLite Red fluorescence; activity change, negative = inhibition, % at 58.2 µM, hits read low; hit rate 0.67% among 290,000; AID 2472; in the data active = activity change below about -30%
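Compounds tested against the coupling enzymes alone at 57.5 uM final; readout was AmpLite Red fluorescence (525/598 nm) after 20 min at RT.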
Sfp inh: inhibitors of Bacillus subtilis Sfp phosphopantetheinyl transferase. Q9F4F7. Biochemical Sfp PPTase activity, qHTS. Potency, µM, without a hit: largest response in the series, negative = inhibition, actives largely listed as inhibitors. hit rate 3.5% among 310,000. AID 1490;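 note: the enzyme is Sfp with the accession as filed and its product quenches rhodamine fluorescence; potency is the fitted concentration of half-maximal effect; 0% = enzyme reaction without inhibitor and -100% = no enzyme wells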
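Compounds were incubated with enzyme (final 15 nM) for 15 min at room temperature before substrate addition started the reaction. Fluorescence at 525 nm excitation, 598 nm emission was recorded immediately and after 30 minutes.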
Tau fibril FP: blocks human tau fibril formation measured by polarization | P10636 | K18 P301L tau heparin fibrillization, Alexa594 FP, 6 h | Potency, µM (doses to about 57.7 µM), for the others: at the top dose activity, negative = inhibition, hits mostly inhibitors | hit rate 0.39% among 280,000 | AID 1468; note: potency is the fitted concentration of half-maximal effect; nearly all actives have a fitted effect of over 55% in size
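Read-out: fluorescence polarization of Alexa 594-labeled tau (0.24 uM), 555 nm excitation, 632 nm emission. Mixtures held 15 uM unlabeled K18 P301L, compound and 20 uM heparin, pH 7 acetate buffer, incubated 6 hr at 37 C.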
* marks the source's active call; other numbers are inactive results; ? = inconclusive; / = no result given; ! = not active in a repeat; [ ] = remark or other dose. An excerpt weighted towards active compounds, which were near 5.3% of everything screened. Unless noted, calls come from the whole dose curve; as a rule, active = well fitted curve in the direction sought with a large enough effect; inconclusive = small, poorly fitted or top-dose-only effect, or another doubt; inactive = no such curve, though single readings can be large; an effect the other way counts as inactive or inconclusive. Unless noted, % is set by controls: 0 for no effect and ±100 for the full control effect.

SMILES	KDM4E inh	Tau fluor cs	Tau fibril ThT	FBPA coupling cs	Sfp inh	Tau fibril FP
N#Cc1c(-c2ccccc2)cc(-c2ccco2)c(C#N)c1N	?	-15%	?	-21	35µM*	-15%
O=C1c2cccnc2C(Nc2ccccc2Br)N1Cc1ccco1 (stereo not given)	-4%	-5%	-17%	1	56µM*	3%
Cc1ccccc1C1=Nn2c(nnc2-c2ccco2)SC1	-9%	-11%	-9%	1	?	-7%
COCCCNC(=O)c1ccc2c3c(onc13)-c1ccccc1C2=O	?	5.6µM*[quencher]	6.3µM*	-32*	56µM*	?
Cc1cc(C(=O)Nc2cccc(F)c2)c2c(C)nn(-c3cccc(Cl)c3C)c2n1	/	-24%	-4%	/	/	-13%
C/C(=C\C[Si](C)(C)C)CC[C@H](O)C1=CCCCC1=O	0%	-3%	-4%	-1	9%	-4%
CCOC(=O)c1c(C=O)c(C)n(Cc2ccc(Cl)cc2)c1C	3%	-13%	?	2	2%	2%
COc1ccc(NC(=O)CC2C(=O)N(c3ccc(C)cc3)C(=O)N2Cc2ccc(C)cc2)cc1 (stereo not given)	/	-27%	4%	/	/	-12%
NC1=CC(=O)c2cccc3cccc1c23	?	?	11µM*	-34*	3.5µM*	?
Nc1ccccc1SCc1csc(-c2ccc(Cl)cc2)n1	-10%	?	?	-4	14µM*	5%
Cc1nnc(N2CCCC(C(=O)NCc3ccccc3)C2)c2nn(-c3ccccc3)c(C)c12 (stereo not given)	/	4%	8%	/	/	2%
CCCc1nc2c(=O)n(C)c(=O)nc-2n(C)n1	?	-7%	14µM*	-74*	10%	?
COc1cc(C(O)CO)ccc1O (stereo not given)	0%	-2%	-3%	/	/	-2%
C=CCOc1ccc(C2C(C(=O)c3ccco3)=C(O)C(=O)N2c2nnc(C)s2)cc1 (stereo not given)	1%	-2%	?	-1	7.1µM*	-14%
C/C(CCc1ccco1)=N\NC(=O)CNc1cccc2ccccc12	?	-26%	?	-55*	-17%	3%
C#CCN1C(=O)C(O)(CC(=O)/C=C/c2ccco2)c2ccccc21 (stereo not given)	-1%	0%	-5%	0	35µM*	-1%
CCCN(C(=O)Cn1cnc2sc(C)c(S(=O)(=O)N3CCN(c4ncccn4)CC3)c2c1=O)c1cccc(C)c1	/	8%	11%	/	/	-8%
c1cn2cc(-c3ccc4c(c3)OCO4)nc2s1	1%	-13%	?	-1	32µM*	-6%
O=C(O)CN1C(=O)/C(=C/c2ccc(SCc3ccccc3)o2)SC1=S	?	-11%	13µM*	-55*	14µM*	-8%
COc1ccc(/C=c2/sc3nc(-c4ccccc4)c(-c4ccccc4)n3c2=O)cc1	1%	-7%	?	-1	-16%	4%
Cc1cc(-c2cccs2)c(C#N)c(=S)[nH]1	?	-4%	?	0	20µM*	-9%
Cc1cc(C)c(S(=O)(=O)Nc2ccc(-c3ccc(N4CCCCC4)nn3)cc2)c(C)c1	/	-29%	-17%	/	/	-7%
COc1ccccc1C(=O)N/C(=C/c1ccco1)C(=O)Nc1cccc(C(=O)O)c1	/	/	/	3	50µM*	/
COc1ccc2c(c1OC)C(Cc1ccccc1)N1CCc3cc4c(cc3C1=C2)OCO4 (stereo not given)	-2%	?	16µM*	-33*	50µM*	-11%
CC1Oc2ccccc2C=C1/C=C1/SC(N2CCOCC2)=NC1=O (stereo not given)	6%	-7%	?	-44*	?	1%
SMILES	KDM4E inh	Tau fluor cs	Tau fibril ThT	FBPA coupling cs	Sfp inh	Tau fibril FP
CN(C)C(=O)NC1CCCCCCC1	/	/	/	0	-8%	/
C/C(CCN1CCCc2nc(C)c(C)cc21)=N\OC[C@@H](O)[C@@H]1O[C@@H]2OC(C)(C)O[C@@H]2[C@H]1O	/	-3%[11.6 µM]	-9%[11.5 µM]	1	14%	10%[11.6 µM]
C=CCn1c(=O)/c(=C2/Sc3cc(OC)ccc3N2C)s/c1=C1\C(=O)N(CC)C(=S)N1C	2%	-20%	10µM*	0	-6%	19%
CN=c1scc(C)n1/N=C/c1ccc(O)cc1O	-3%	?	16µM*	-5	2%	11%
N[C@H](C(=O)O)c1ccc(C(=O)O)cc1	?	-3%	9%	0	45µM*!	-6%
CCN(CC)S(=O)(=O)c1cc(NC(=O)COC(=O)c2ccc(NC(=O)CC#N)cc2)ccc1C	4µM*	?	2%	4	0%	?
CCc1ccccc1N(CC)C(=O)Cn1nc(Cc2ccncc2)c2ccccc2c1=O	/	-2%	-8%	/	/	6%
COC(=O)c1c(NC(=O)c2cc(=O)c3ccc(C)c(C)c3o2)sc2c1CCCC2	/	1%	2%	/	/	-4%
CCCCN(CCCNC(=O)c1cc(Nc2ccc(OC)c(OC)c2)nc2ccccc12)c1ccccc1	/	7.1µM*[quencher]	-16%	/	/	12%
Cc1ccc(CN(C(=O)c2ccc(OCC(C)C)cc2)c2ccccn2)o1	/	-12%	-12%	/	/	6%
COc1cccc(NC(=O)C2CCN(S(=O)(=O)c3ccc4[nH]c5c(c4c3)CCCCC5)CC2)c1	/	6.3µM*[quencher]	3%	/	/	-14%
Cc1ccc(/C=C2\S/C(=N/S(=O)(=O)c3cccs3)NC2=O)cc1	-3%	-14%	-20%	14	?	0%
COc1ccc(C2=C(C)C(=NCCCN3CCN(c4cc(C)ccc4C)CC3)NS2(=O)=O)cc1	/	-1%	-8%	/	/	?
CN(C)C(=O)CCC(=O)N1CCCC(C(=O)c2ccc3c4c(cccc24)CC3)C1 (stereo not given)	?	-2%	-5%	-2	13%	-2%
NCCCC(N)CC(=O)NCC1NC(=O)C(CO)NC(=O)C(N)CNC(=O)C(C2CCN=C(N)N2)NC(=O)/C(=C/NC(N)=O)NC1=O (stereo not given)	/	/	/	/	1%	/
N#Cc1ccc(Cl)cc1NC(=O)CNCc1cccs1	/	/	/	2	56µM*	/
O=C1N=C(N2CCOCC2)S/C1=C/c1cccs1	-7%	3%	-5%	2	15%	10%
CSC1=N/C(=C\c2ccccc2F)C(=O)S1	-5%	-10%	-16%	-1	56µM*	-4%
Cc1ccc2nc(COc3cccc(NC(=O)COc4ccc(F)cc4)c3)cc(=O)n2c1	/	-12%	-11%	/	/	-8%

Source: PubChem
